Among all 69,000 compounds or so, about 8,600 (12%) showed an effect of 50% or more. The sample as a whole holds a higher share of strong results than the screen did.
Test system: Plasmodium berghei
Assay: Screen against P. berghei liver stage (PbLuc), transformed with Luciferase, at 10uM
Format: functional, HepG2
Conditions: tested at 10 uM

Row | Structure (SMILES) | INHIBITION
1 | CC(C)c1nnc2n1CCN(CC(=O)N1CCc3sccc3C1)C2 | -12.915%
2 | CCS(=O)(=O)N1CC[C@H]2OCC[C@@]2(c2nnc(C)o2)C1 | 34.6%
3 | COCC(=O)N1CCC2(CC1)CC(N1CCN(C)CC1)CO2 (centres undefined) | 39.3%
4 | CC(NC(=O)C1CCCCC1)c1cc(O)nc(-c2cccnc2)n1 (centres undefined) | -6.002%
5 | CC(C(N)=O)n1nc(-c2cccs2)cc(N)c1=O (centres undefined) | 17.4%
6 | CC1c2ncc(Cn3cccn3)n2CCN1S(=O)(=O)C1CC1 (centres undefined) | 30.3%
7 | O=C(CCc1ccc(Cl)cc1)N[C@@H]1CC[C@@H](O)[C@@H]1O | 45.75%
8 | CCc1n[nH]c(C2CN(C(=O)c3nc(C)n4ccccc34)CCO2)n1 (centres undefined) | 17.8%
9 | Cc1cc2c(N3CCCC(OCc4cccnc4)C3)ncnc2s1 (centres undefined) | 85.2%
10 | CC(=O)N1CCCC2(CCC(=O)N2Cc2cccnc2)C1 (centres undefined) | 6.27%
11 | c1ccc2c(c1)OCCCC2NCc1nnc2n1CCCCC2 (centres undefined) | -0.55%
12 | O=C(CCc1cc(F)ccc1F)NS(=O)(=O)c1ccc2c(c1)OCCO2 | 42%
13 | O=C(Nc1cn[nH]c1)c1ccncc1 | 35.95%
14 | c1cc(CNCc2ccnc(N3CCOCC3)c2)c2c(c1)OCCCO2 | 26.4%
15 | COc1ccc(-n2ccc(C(=O)N(C)C(C)C3(C)CC3)n2)cc1 (centres undefined) | 29.1%
16 | CSCCNC(=O)C1CCC(=O)N(C2CCCC2)C1 (centres undefined) | 17.9%
17 | CCSc1ncc(-c2cc(C3CC3)nc(N)c2C#N)cn1 | 52.8%
18 | CCc1nnc(CNC(=O)CCCN2CCCCC2)s1 | 25.1%
19 | CSCC(C)(O)CNS(=O)(=O)c1ccc(F)cc1 (centres undefined) | 12.3%
20 | Cc1cccc(CN2CCc3ncnc(Oc4cccnc4)c3CC2)n1 | 18.5%

Row | Structure (SMILES) | INHIBITION
21 | CN1CC(=O)N(C2CCC2)Cc2c(NC3CCNCC3)ncnc21 | 20.9%
22 | CCc1nnsc1C(=O)N1CCCC1c1c(C)nn(C)c1OC (centres undefined) | -25.8%
23 | Cc1nc(CN(C)C2CCN(Cc3ccc(C(N)=O)cc3)C2)no1 (centres undefined) | -27.8%
24 | COCCNS(=O)(=O)c1ccc(CNc2ncccc2C#N)cc1 | 48.4%
25 | COCCOc1ncccc1C(=O)N1CCCC1Cn1cc(C)cn1 (centres undefined) | 15.5%
26 | CNC(=O)NC(=O)CN(Cc1ccc(C#N)cc1)Cc1cccc(F)c1 | -0.85%
27 | COCCN1CCCn2c(nc(CNS(C)(=O)=O)cc2=O)C1 | 25.8%
28 | O=S(=O)(C1CC1)N1CCc2c(CN3CCOCC3)cncc2C1 | 12.6%
29 | NC1CCN(S(=O)(=O)c2ccc(C(=O)N3CCSCC3)cc2)C1 (centres undefined) | 2.49%
30 | CC(C)n1c(=O)c2sccc2n(CC(=O)Nc2ccccc2)c1=O | 52.4%
31 | CN(C)CCNC(=O)c1ccc(OC2CCN(CC3CC3)CC2)c(Cl)c1 | -73.6%
32 | CO[C@H]1C(=O)N(C)C2(CCNCC2)[C@@H]1C(=O)Nc1ccccc1 | 29%
33 | CC(C)C(=O)Nc1cc(C(C)(C)C)nn1-c1ccccn1 | -6.94%
34 | CCn1c(CC2CCN(S(=O)(=O)c3cccc(C)c3)CC2)nn(C)c1=O | 37.4%
35 | CN(C)C(=O)c1cccc(CNc2ccc(C#N)cn2)c1 | 73.8%
36 | Cc1c(O)cccc1C(=O)N1CCCC2(C1)C(=O)N(C)c1ccccc12 (centres undefined) | 17.7%
37 | CCc1nccn1CCC(=O)N1C[C@@H]2CC[C@H]1CN(C(=O)N(C)C)C2 | 50.2%
38 | COCCN1CCO[C@@H]2CN(C(=O)NCc3cccnc3)CC[C@@H]2C1 | 29.8%
39 | N[C@@H]1c2ccccc2C2(CCN(C(=O)c3ccc(Cl)cn3)CC2)[C@H]1O | 37.1%
40 | Cc1ccn2c(F)c(C(=O)N3CCC4(CCCN(C)C4=O)C3)nc2c1 (centres undefined) | 3.69%

Row | Structure (SMILES) | INHIBITION
41 | NC1CCCCN(Cc2cc(-c3ccccc3OC(F)(F)F)no2)C1 (centres undefined) | 79.7%
42 | CNc1nc(CNC(=O)Nc2cccc(-n3ccc(C)n3)c2)cs1 | 7.42%
43 | CC(Cc1cncs1)Nc1ncnc2cccc(F)c12 (centres undefined) | 66.9%
44 | COc1ccc(Cc2nc3c([nH]2)CC(C)(C)CNC3=O)c(OC)c1 | 16.8%
45 | COc1ccc([C@@H]2NC(=O)N[C@H]3OCCC[C@H]32)cc1 | 42.1%
46 | CCOCC(=O)NCC(Cc1cccc(F)c1)n1cccc1 (centres undefined) | 47.2%
47 | Cc1ccc(C(=O)N2CCCC(c3nncn3C)C2)c(C)c1 (centres undefined) | 45.1%
48 | c1ncn(CC2CCCN2Cc2csc(C3CCCCC3)n2)n1 (centres undefined) | 23.5%
49 | O=C1[C@H]2CN(S(=O)(=O)C3CC3)C[C@H]2CN1CC1CC1 | 3.69%
50 | COCCCNC(=O)Cn1c(-c2cccc(Cl)c2)nc(C)cc1=O | 14.6%
51 | O=C(NC1CCCc2nc(N3CCCCC3)ncc21)C1CCCC1 (centres undefined) | 40%
52 | c1ccc(C(CNc2ncccn2)N2CCOCC2)nc1 (centres undefined) | 3.48%
53 | CC1CCCCN1C(=O)c1ccn(COc2ccc(F)cc2)n1 (centres undefined) | -3.11%
54 | CCN(Cc1ccncc1)c1cc(C2CCCNC2)nc(C)n1 (centres undefined) | 53.7%
55 | Cc1cccc(CN2CCC3(CCCN(Cc4cnn(C)c4)C3)C2=O)n1 (centres undefined) | 0.618%
56 | CCSCc1cccc(NCc2cccnc2)c1 | 61.6%
57 | CCNc1cc2c(nn1)CCN(C(=O)c1ccnc(-n3ccnc3)c1)C2 | 54.15%
58 | CC(CN1CCOCC1)NC(=O)N1CCCC1 (centres undefined) | -15%
59 | Cc1ccc(OC2(C(=O)NC(C)c3csc(C)n3)CCNCC2)cc1 (centres undefined) | 41.2%

Source: ChEMBL document CHEMBL4513216, “Probing the Open Global Health Chemical Diversity Library for Multistage-Active Starting Points for Next-Generation Antimalarials” (ACS Infect Dis, 2020)
